Experimental data: publication PMC4336329 (PLoS ONE, 2015)
Screen size: about 310,000 compounds; about 14,000 (4.5%) showed an effect of 50% or more. The effect is printed as a negative number. The full list was thinned out, with strong results kept by preference.

These compounds were tested against human ether-à-go-go-related gene (hERG) potassium channel (human, UniProt Q12809) (assay: primary screen, population patch clamp on CHO cells stably expressing hERG; higher = less effect of the substance).
human ether-à-go-go-related gene (hERG) potassium channel, sequence (Q12809 whole entry, looked up): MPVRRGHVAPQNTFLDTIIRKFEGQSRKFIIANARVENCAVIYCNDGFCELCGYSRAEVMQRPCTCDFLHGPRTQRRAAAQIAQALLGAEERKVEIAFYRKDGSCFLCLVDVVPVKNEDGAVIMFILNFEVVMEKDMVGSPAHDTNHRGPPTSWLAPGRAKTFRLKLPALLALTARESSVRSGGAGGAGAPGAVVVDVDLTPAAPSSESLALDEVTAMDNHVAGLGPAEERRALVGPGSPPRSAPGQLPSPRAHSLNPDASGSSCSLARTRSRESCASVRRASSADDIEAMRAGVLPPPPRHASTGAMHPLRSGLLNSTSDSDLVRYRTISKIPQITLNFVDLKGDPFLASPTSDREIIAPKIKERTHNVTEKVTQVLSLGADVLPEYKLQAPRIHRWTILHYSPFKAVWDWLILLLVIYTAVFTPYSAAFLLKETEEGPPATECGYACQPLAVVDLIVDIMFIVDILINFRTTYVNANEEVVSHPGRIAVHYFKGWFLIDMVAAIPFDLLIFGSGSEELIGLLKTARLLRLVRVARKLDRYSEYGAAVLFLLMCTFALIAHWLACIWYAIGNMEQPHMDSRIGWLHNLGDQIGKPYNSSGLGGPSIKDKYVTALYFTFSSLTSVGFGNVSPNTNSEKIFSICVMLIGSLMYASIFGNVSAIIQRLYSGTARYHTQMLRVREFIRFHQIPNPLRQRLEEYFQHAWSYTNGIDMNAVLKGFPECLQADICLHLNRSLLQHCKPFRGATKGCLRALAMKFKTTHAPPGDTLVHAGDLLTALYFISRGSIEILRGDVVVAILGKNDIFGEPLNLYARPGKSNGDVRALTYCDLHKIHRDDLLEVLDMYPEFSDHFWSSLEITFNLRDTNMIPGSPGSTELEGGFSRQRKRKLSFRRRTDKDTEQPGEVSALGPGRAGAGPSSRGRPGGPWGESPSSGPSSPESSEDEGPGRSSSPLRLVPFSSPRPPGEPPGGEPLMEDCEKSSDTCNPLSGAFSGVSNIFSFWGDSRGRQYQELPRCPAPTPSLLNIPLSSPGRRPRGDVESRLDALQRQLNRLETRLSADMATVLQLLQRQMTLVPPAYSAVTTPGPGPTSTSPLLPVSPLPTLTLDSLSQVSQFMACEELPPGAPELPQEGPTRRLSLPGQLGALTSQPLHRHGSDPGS
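Also: peak tail current of the secondary pulse compared with the same well before compound.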

**Q.** With `Cc1ccc(NC(=O)CN(C)C(=O)c2ccc3[nH]c4c(c3c2)CC(C)CC4)cc1` (stereo not drawn) as the compound, how does the “hERG current change (%, negative = inhibition) at 10uM” value read?
**A.** Its value is 8.58%.

**Q.** With `Cc1ccc(C)c(Cn2c3ccccc3c3cnn(CC(=O)NCCCN4CCOCC4)c(=O)c32)c1` as the compound, how does the “hERG current change (%, negative = inhibition) at 10uM” value read?
**A.** The value was -49.7%.

**Q.** Which “hERG current change (%, negative = inhibition) at 10uM” value does the source give for `N#Cc1nc(-c2ccccc2Cl)oc1NCc1ccco1` here?
**A.** Its value is -8.28%.

**Q.** How did the “hERG current change (%, negative = inhibition) at 10uM” value turn out when `COc1cccc(CN2CC(C(=O)N(C)Cc3ccnc4ccccc34)CCC2=O)c1` (stereo not drawn) was run?
**A.** Its value is -10.2%.

**Q.** Which “hERG current change (%, negative = inhibition) at 10uM” value does the source give for `CC(C)CC(=O)NC(=S)Nc1nc(-c2cccc3ccccc23)cs1` here?
**A.** The value was 12.7%.

**Q.** Which “hERG current change (%, negative = inhibition) at 10uM” value does the source give for `Fc1ccc(CN2CCCN(Cc3nc(-c4ccc5c(c4)OCO5)no3)CC2)cc1` here?
**A.** The value was -62.2%.

**Q.** Which “hERG current change (%, negative = inhibition) at 10uM” value does the source give for `CN1CCc2nc(SCCOc3ccccc3)c(C#N)cc2C1` here?
**A.** Its value is -66.3%.

**Q.** With `NC(=O)CSc1nc2c(sc3ccccc32)c(=O)n1CCCC(=O)NCC1CCCO1` (stereo not drawn) as the compound, how does the “hERG current change (%, negative = inhibition) at 10uM” value read?
**A.** The value was -16.8%.

**Q.** How did the “hERG current change (%, negative = inhibition) at 10uM” value turn out when `C=CCNc1nc(-c2c(C)nc3ncccn23)cs1` was run?
**A.** Its value is -0.737%.

**Q.** Which “hERG current change (%, negative = inhibition) at 10uM” value does the source give for `CCCN(CCC)c1ncnc2nc[nH]c12` here?
**A.** Its value is -7.36%.

**Q.** With `COc1ccc(/C=N/NC(=O)c2cc(-c3ccccc3OC(C)C)nc3ccccc23)cc1CN1CCOCC1` as the compound, how does the “hERG current change (%, negative = inhibition) at 10uM” value read?
**A.** Its value is -4.54%.

**Q.** For `O=C(CN1CCN(CC(=O)Nc2ccccn2)CC1)Nc1ccccn1`, which “hERG current change (%, negative = inhibition) at 10uM” value is on record?
**A.** The value was -36%.

**Q.** With `CC(C)(C)[C@H]1CCC(=O)N([C@H](CSc2ccccc2)Cc2ccccc2)CC1` as the compound, how does the “hERG current change (%, negative = inhibition) at 10uM” value read?
**A.** The value was -3.06%.

**Q.** Which “hERG current change (%, negative = inhibition) at 10uM” value does the source give for `Cc1cc(C)c(S(=O)(=O)N2CCN(C(=O)c3ccc(-n4cncn4)c([N+](=O)[O-])c3)CC2)c(C)c1` here?
**A.** The value was -62.5%.

**Q.** Which “hERG current change (%, negative = inhibition) at 10uM” value does the source give for `O=C(N/N=C/c1cn(CC(=O)N2CCOCC2)c2ccccc12)c1cccnc1` here?
**A.** Its value is 16.3%.

**Q.** `CCOC(=O)c1ccc(NC(=S)N2CCCC(C)C2)cc1` (stereo not drawn) was tested. Which “hERG current change (%, negative = inhibition) at 10uM” value did it give?
**A.** Its value is -28.4%.

**Q.** With `COc1cc(C2N(c3ccccc3)CCN2c2ccccc2)ccc1OC(C)=O` as the compound, how does the “hERG current change (%, negative = inhibition) at 10uM” value read?
**A.** Its value is -1.36%.

**Q.** Which “hERG current change (%, negative = inhibition) at 10uM” value does the source give for `CC(C)(C)c1ccc(OCCCCCCN2CCNCC2)cc1` here?
**A.** The value was -0.393%.

**Q.** Which “hERG current change (%, negative = inhibition) at 10uM” value does the source give for `CN1CC(C(=O)c2ccc(Cl)cc2)C(c2ccccc2F)C1` (stereo not drawn) here?
**A.** The value was -46.5%.

**Q.** For `Cc1ccccc1OCC(=O)N(Cc1nnc(-c2ccc(Cl)cc2)o1)C(C)C`, which “hERG current change (%, negative = inhibition) at 10uM” value is on record?
**A.** The value was -53.5%.

**Q.** For `COc1cccc(OC)c1OCCNCC1COc2ccccc2O1.Cl` (stereo not drawn), which “hERG current change (%, negative = inhibition) at 10uM” value is on record?
**A.** Its value is -22.5%.

**Q.** For `Cn1c(CCNC(=O)c2ccco2)nc2cc(NC(=O)c3ccco3)ccc21`, which “hERG current change (%, negative = inhibition) at 10uM” value is on record?
**A.** The value was -14.4%.

**Q.** For `CCN(CC(=O)Nc1cc(Cl)ccc1C)C(=O)CCOc1ccc(C)cc1`, which “hERG current change (%, negative = inhibition) at 10uM” value is on record?
**A.** The value was -8.25%.

**Q.** Which “hERG current change (%, negative = inhibition) at 10uM” value does the source give for `CCN(CC)CCCN=Cc1c(O)n(-c2c(C)cccc2C)c(=O)c2ccccc12` here?
**A.** The value was -34.2%.
